MEKK2 mut-MEK5 = signal of MEK5 binding to mutant human MEKK2 PB1 domain; bead flow cytometry, Alexa488-MEK5 binding to MEKK2 mutant; AID 1530; percent response, % at 10 µM; 290,000 compounds, 0.35% hits; in the data active means percent response above about 24%, passing the limit was not always enough
UBC13 inh = human UBC13 polyubiquitination inhibition; P61088; inhibition, % at 20 µM; 330,000 compounds, 0.47% hits; UBC13 polyubiquitin chain formation, TR-FRET; in the data active means inhibition above about 45%, passing the limit was not always enough
Target sequence (P61088 whole entry, looked up): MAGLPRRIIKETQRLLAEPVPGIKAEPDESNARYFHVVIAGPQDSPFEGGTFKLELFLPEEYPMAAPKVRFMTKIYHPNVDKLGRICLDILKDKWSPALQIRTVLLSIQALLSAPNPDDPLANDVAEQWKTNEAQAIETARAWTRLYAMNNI
MEKK3 PB1 HTS = modulators (inhibitors or enhancers) of MEK5 binding to human MEKK3 PB1 domain. binding response (% of control), % at 10 µM. 290,000 compounds, 1.4% hits. Q99759. bead-based flow cytometry, Alexa488-MEK5 binding to MEKK3; actives lie on both sides; 0 = blocked by unlabeled MEK5, 100 = vehicle. AID 1529;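 active means binding response more than 3 SD above or below the average of its plate-row segment, actives on both sides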;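 further: Alexa488 bead fluorescence after subtracting the streptavidin-only scavenger bead signal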
MEKK2 WT-MEK5 = raises or lowers MEK5 binding to wildtype human MEKK2 PB1 domain | bead flow cytometry, Alexa488-MEK5 binding to MEKK2 WT; actives lie on both sides | Q9Y2U5 | binding response (% of control), % at 10 µM | AID 1531 | 290,000 compounds, 1.1% hits; in the data active means binding response below about 67% or above about 130%
MEKK2wt confirm = raises or lowers MEK5 binding to wildtype human MEKK2, retest. shares compounds with MEKK3 PB1 HTS. bead flow cytometry, Alexa488-MEK5 binding to MEKK2 WT; actives lie on both sides. binding response (% of control), % at 10 µM. 5,900 compounds, 2.4% hits; in the data active means binding response below about 16% or above about 210%; inactive means in between
MEKK2mut-MEK5 = signal of MEK5 binding to mutant human MEKK2, retest; shares compounds with MEKK3 PB1 HTS; bead flow cytometry, Alexa488-MEK5 binding to MEKK2 mutant; percent response, % at 10 µM; 5,900 compounds, 2% hits; in the data active means percent response mostly above about 71%, no sharp cut-off; inactive means mostly below about 38%;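 further: higher means compound restores mutant binding toward wildtype level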
MEKK3-MEK5 inh = confirmation of inhibitors of MEK5 binding to human MEKK3; shares compounds with MEKK3 PB1 HTS; 5,900 compounds, 1.8% hits; bead flow cytometry, Alexa488-MEK5 binding to MEKK3; active compounds read low; binding response (% of control), % at 10 µM; AID 1894;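 active means binding response below 72% of control, or above a set upper limit, though filed actives all read lower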;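 further: 100% = DMSO only wells and 0% = binding blocked by excess unlabeled MEK5; lower values mean stronger disruption of MEK5 binding to MEKK3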
* = called active by the depositor; / = not tested or not shown; [ ] = remark or other dose. An excerpt weighted towards active compounds, which were near 2.3% of everything screened.

SMILES	MEKK2 mut-MEK5	UBC13 inh	MEKK3 PB1 HTS	MEKK2 WT-MEK5	MEKK2wt confirm	MEKK2mut-MEK5	MEKK3-MEK5 inh
NS(=O)(=O)c1ccc(CCNC(=O)CSc2ccc(Cl)cc2Cl)cc1	-13	7	40*[inhibitor]	43*[inhibitor]	103	8	103
CCOC(=O)Cc1c(C)nc2c(-c3ccc(Cl)cc3)c(C)nn2c1C	-34	1	0.0*[inhibitor]	/	90	-10	89
O=C(CSc1ncccn1)n1c2c(c3ccccc31)CCCC2	5	11	108	103	/	/	/
O=C(Nc1cccc(CNCCc2c[nH]c3ccccc23)c1)c1ccccc1Cl	32*	12	110	150*	133	11	103
COc1ccc(CCC(=O)Nc2cc(Cl)ccc2N2CCN(C)CC2)cc1	25*	1	101	117	124	14	108
COc1ccc(NC2CC(=O)N(c3ccc(C(=O)O)cc3)C2=O)cc1 (configuration not stated)	0	-11	130*	108	97	5	102
COc1ccc(C(=O)OCCc2sc[n+](CC(=O)c3ccccc3)c2C)cc1	4	3	104	110	/	/	/
O=C(CSc1cccc(C(F)(F)F)c1)NC(=O)c1ccccc1	0	-5	146*	104	111	8	111
CC(C)OCC(O)CN1CCN(CCN2C(=O)c3cccc4cccc(c34)C2=O)CC1 (configuration not stated)	3	-11	101	100	/	/	/
Cc1ccc(C2/C(=C(\O)c3ccc4c(c3)OCCO4)C(=O)C(=O)N2CC2CCCO2)cc1 (configuration not stated)	4	-10	102	103	/	/	/
Cc1ccc(N2CC(C(=O)NCCc3ccc(S(N)(=O)=O)cc3)CC2=O)cc1 (configuration not stated)	-14	-5	77*[inhibitor]	86	105	2	103
CN1CCN(C2=Cc3ccccc3Sc3cc(F)ccc32)CC1	11	11	97	136*	149	37	113
CSc1ccc(CN(C)C(=O)c2cccc(S(=O)(=O)N3CCN(Cc4ccccc4)CC3)c2)cc1	/	2	/	/	/	/	/
CC1CN(C(=O)N2CCCCC2)CCN1C(=O)N1CCCCC1 (configuration not stated)	0	-4	101	102	/	/	/
COc1ccccc1NS(=O)(=O)c1cc(NC(=O)c2cnccn2)ccc1N1CCOCC1	-24	-8	58*[inhibitor]	72	105	6	102
COc1nccc(Nc2ccccc2)c1C#N	0	15	101	101	/	/	/
COc1ccc(CCNC(=O)CCCCCN2C(=O)c3ccccc3C2=O)cc1	3	29	105	110	/	/	/
O=C(NCc1ccc2c(c1)OCO2)C(=O)NCC(c1ccco1)N1CCN(c2ccccc2)CC1 (configuration not stated)	15	-12	136*	119	97	-10	101
Cc1ccccc1C(=O)Nc1nc2c(C)csc2c(=O)s1	25	12	128*	107	94	-10	97
COc1ccc(NC(=O)CSc2nnc(Cn3cnc4ccccc43)n2C)cc1	12	10	109	100	/	/	/
Cc1cc(C)c(S(=O)(=O)Nc2nnc(C3CCCCC3)s2)c(C)c1	11	-9	106	110	/	/	/
O=C(Cc1cccs1)Nc1nc2c(s1)CCCC2	-19	-1	51*[inhibitor]	64	100	-2	96
Cc1[nH]n(-c2ccc(F)cc2)c(=O)c1C=Nc1ccc(S(=O)(=O)N(C)C)cc1	13	0	97	11*[inhibitor]	102	6	101
CC(=O)n1cc([C@@H]2C=C(C(=O)NCc3ccccc3)O[C@H](OCc3ccc(CO)cc3)C2)c2ccccc21	1	-10	98	91	/	/	/
OCCCCNCc1ccc(OCc2ccccc2Cl)cc1	27*	15	101	163*	170	41	111
SMILES	MEKK2 mut-MEK5	UBC13 inh	MEKK3 PB1 HTS	MEKK2 WT-MEK5	MEKK2wt confirm	MEKK2mut-MEK5	MEKK3-MEK5 inh
CC(C)CC(=O)Nc1nnc(SCC(=O)NCC2CCCO2)s1 (configuration not stated)	7	-1	105	107	/	/	/
Cc1c(NC(=O)c2ccccc2F)c(=O)n(-c2ccccc2)n1C	-32	-1	23*[inhibitor]	41*[inhibitor]	101	2	106
CC(=O)N1/C(=C/c2ccc(N(C)C)cc2)C(=O)c2ccccc21	-12	/	55	36*[inhibitor]	38	-20	83
CC(C)COCC1CC2(CC(C)(c3csc(N)n3)OC2=O)C(=O)O1 (configuration not stated)	4	/	107	106	/	/	/
CCOC(=O)C1CCN(S(=O)(=O)c2ccc(-n3cnnn3)c(C)c2)CC1	-11	40	79*[inhibitor]	86	101	-3	102
O=c1[nH]c2ccccc2nc1Cc1ccc([N+](=O)[O-])cc1	0	4	101	100	/	/	/
CCn1c(CCNC(=O)c2cccs2)nnc1SCC(=O)NC1CCCCC1	-41	4	1.0*[inhibitor]	0.0*[inhibitor]	94	-8	96
CCOc1cc(C(=O)N2CCC(CC3CC(c4cccc(Br)c4)=NO3)(C(=O)NCC3CCCCC3)CC2)cc(OCC)c1OCC (configuration not stated)	-1	-33	105	96	/	/	/
CN(Cc1ccc(OCC(O)CN2CCCCC2)cc1)Cc1ccnc2ccccc12 (configuration not stated)	37	/	106	148*	127	30	106
CN(CC(=O)Nc1ccc(Cl)c(C(F)(F)F)c1)C(=O)c1cc(=O)c2ccccc2o1	/	-7	/	/	/	/	/
Cc1ccc(S(=O)(=O)N2CCN(c3ccc4nnc(-c5ccccc5)n4n3)CC2)cc1	-6	/	103	101	/	/	/
CCOC(=O)C(=CNc1cc(C(F)(F)F)ccc1N1CCOCC1)C(=O)OCC	4	4	105	105	/	/	/
CCC1(C(=O)OC)CCc2c(cc(OC)c3ccccc23)C1=O (configuration not stated)	-3	20	99	93	/	/	/
COc1ccc(CCN2CC(C(=O)N3CCSCC3)CCC2=O)cc1 (configuration not stated)	-8	3	97	94	/	/	/
COc1cc(CNCCCN2CCOCC2)cc(Br)c1OCc1ccc(Cl)cc1	30	28	105	158*	175	32	103
O=C(NCCc1ccccc1)c1nccc2ccccc12	/	-4	/	/	/	/	/
OCC1(Cc2ccccc2)CCN(Cc2cnn(-c3ccccc3F)c2)CC1	362*	6	107	520*	110	0	102
Cc1ccc(N(CC2CO2)S(=O)(=O)c2ccc([N+](=O)[O-])cc2)cc1 (configuration not stated)	0	2	101	101	/	/	/
COc1ccc(NC(=O)c2nc[nH]c2C(=O)NCC(=O)OC(C)(C)C)cc1	4	-2	50*[inhibitor]	54	104	2	101
